# Source: PubChem BioAssay (EPA / NIEHS)
# Records with an inconclusive call do not appear. Activity calls are given as the source filed them. How the source made its calls, unless noted: active means hit-call score of the fitted dose curve at least 0.9, where 1 is the maximum; inactive means score below 0.9.
# Assays:
# [1] = BSK_3C_VCAM1: BioMAP Diversity Plus: 3C Assay for Vascular cell adhesion molecule 1 (VCAM1) Biomarker Activity (AID 2282999); conditions: BioMAP 3C HUVEC, VCAM1 ELISA, cytokine-stimulated; actives raise or lower the signal
# Outline: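 Human umbilical vein endothelial cells (3C system), biomarker read by ELISA 24 h after dosing; bidirectional fit against DMSO baseline. Cytotoxicity tracked by SRB total-protein staining in parallel cultures at biomarker time.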
# [2] = BSK_4H_Eotaxin3: BioMAP Diversity Plus: 4H Assay for Eotaxin 3 Biomarker Activity (AID 2283000); conditions: primary human endothelial cells (HUVEC); actives raise or lower the signal;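 on outcome: CCL26 protein level quantified by ELISA in parallel with SRB cytotoxicity check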
# Outline: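 Chemicals were added to human umbilical vein endothelium cultures, and Eotaxin-3 was quantified by ELISA at 24 h. Values were derived by bidirectional fitting with DMSO serving as negative control and activity baseline.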
# [3] = target: human Peroxisome Proliferator-activated Receptor alpha (PPARa), PPARA (gene 5465) (UniProt Q07869); assay: ATG_PPARa_TRANS: Attagene TRANS-FACTORIAL HepG2 Assay for human Peroxisome Proliferator-activated Receptor alpha (PPARa) (AID 2283001; active means hit-call score of the fitted dose curve at least 0.9, where 1 is the maximum)
# Outline: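 HepG2 cells transiently transfected with multiplexed GAL4-UAS reporters driven by exogenous chimeric NR-Gal4 proteins; reporter mRNA measured after 24 h dosing. Read-out by RT-PCR, 6-FAM labelling, HpaI digestion and capillary electrophoresis; gain of signal versus DMSO.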
# [4] = target: human Peroxisome Proliferator-activated Receptor delta (PPARd), PPARD (gene 5467) (UniProt Q03181); assay: ATG_PPARd_TRANS: Attagene TRANS-FACTORIAL HepG2 Assay for human Peroxisome Proliferator-activated Receptor delta (PPARd) (AID 2283002; active means hit-call score of the fitted dose curve at least 0.9, where 1 is the maximum)
# Outline: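 HepG2 cells transiently transfected with GAL4-UAS multiplexed reporter units driven by exogenous chimeric NR-GAL4 proteins; 24 h compound exposure. Reporter mRNA measured by RT-PCR, 6-FAM primer extension, HpaI digestion and capillary electrophoresis; gain of signal fitted relative to DMSO.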
# [5] = read-out: Intercellular Adhesion Molecule 1 (ICAM1), ICAM1 (gene 3383); assay: BSK_3C_ICAM1: BioMAP Diversity Plus: 3C Assay for Intercellular Adhesion Molecule 1 (ICAM1) Biomarker Activity (AID 2283003); conditions: primary human endothelial cells (HUVEC); actives raise or lower the signal
# Outline: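 HUVEC primary cells stimulated under 3C conditions; ICAM1 measured by ELISA 24 h after compound dosing. Curves fitted bidirectionally against the DMSO baseline. Overt cytotoxicity checked by SRB staining of parallel cultures.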
# [6] = BSK_3C_Proliferation: Cell Proliferation Assessment in the BioMAP Diversity Plus: 3C Assay (AID 2283006); conditions: primary human endothelial cells (HUVEC)
# Outline: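 Subconfluent HUVEC (3C system) cultured with chemical; relative cell number read at 48 h by sulforhodamine B total-protein staining (0.1% SRB after 10% TCA fixation, 560 nm). Bidirectional fit relative to DMSO.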
# [7] = target: Peroxisome proliferator-activated receptor gamma (Homo sapiens) (UniProt P37231); assay: ATG_PPARg_TRANS: Attagene TRANS-FACTORIAL HepG2 Assay for human Peroxisome Proliferator-activated Receptor-gamma (PPARg) (AID 2283007; active means hit-call score of the fitted dose curve at least 0.9, where 1 is the maximum)
# Outline: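 Transient transfection of HepG2 with GAL4-UAS-driven reporter units; chemical dosing 24 h; total RNA → oligo(dT) RT → PCR with reporter primers → 6-FAM primer extension → HpaI digest 2 h 37 C → capillary electrophoresis. Positive direction vs DMSO.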
# [8] = target: Nuclear receptor subfamily 1 group I member 2 (Homo sapiens) (UniProt O75469); assay: ATG_PXR_TRANS: Attagene TRANS-FACTORIAL HepG2 Assay for human Pregnane X Receptor (PXR) (AID 2283008; active means hit-call score of the fitted dose curve at least 0.9, where 1 is the maximum)
# Outline: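 Fluorescence intensity of FAM-labelled, HpaI-digested reporter amplicons, separated by capillary electrophoresis, quantifies induction. HepG2 cells with PXR-Gal4 trans-reporter system were exposed 24 h; DMSO defines baseline.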
# [9] = target: human RAR-related Orphan Receptor gamma (RORg), RORC (gene 6097) (UniProt P51449); assay: ATG_RORg_TRANS: Attagene TRANS-FACTORIAL HepG2 Assay for human RAR-related Orphan Receptor gamma (RORg) (AID 2283011; active means hit-call score of the fitted dose curve at least 0.9, where 1 is the maximum)
# Outline: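 First, HepG2 liver cells were transfected with GAL4-UAS-driven reporter constructs and the RORg-Gal4 fusion. Next, they were treated with chemical for 24 h. Finally, reporter mRNA was quantified by RT-PCR and capillary electrophoresis, with upward activity fitted against DMSO.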
# [10] = target: Retinoic acid receptor RXR-alpha (Homo sapiens) (UniProt P19793); assay: ATG_RXRa_TRANS: Attagene TRANS-FACTORIAL HepG2 Assay for human Retinoid X Receptor alpha (RXRa) (AID 2283012; active means hit-call score of the fitted dose curve at least 0.9, where 1 is the maximum)
# Outline: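 HepG2 cells transiently transfected with GAL4-UAS reporter units and chimeric RXRa-Gal4 protein, treated 24 h. Reporter mRNA measured by RT-PCR, fluorescent labelling, HpaI digestion and capillary electrophoresis. Induction fitted against DMSO.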
# [11] = target: human Thyroid Receptor alpha (THRa1), THRA (gene 7067) (UniProt P10827); assay: ATG_THRa1_TRANS: Attagene TRANS-FACTORIAL HepG2 Assay for human Thyroid Receptor alpha (THRa1) (AID 2283014; active means hit-call score of the fitted dose curve at least 0.9, where 1 is the maximum)
# Outline: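 Reporter transcript induction, read by capillary electrophoresis of 6-FAM-labelled RT-PCR products, reflects activity of a transfected THRa1-Gal4 fusion in HepG2 liver cells. Cells were dosed for 24 h; activity was fitted in the positive direction against DMSO.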
# [12] = read-out: E-selectin (Homo sapiens) (UniProt P16581); assay: BSK_3C_Eselectin: BioMAP Diversity Plus: 3C Assay for Eselectin Biomarker Activity (AID 2283015); conditions: primary human endothelial cells (HUVEC); actives raise or lower the signal;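 further: cell surface E-selectin protein quantified by ELISA 24 h after dosing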
# Outline: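 ELISA read-out of E-selectin on endothelial monolayers after 24 h chemical treatment. Human umbilical vein primary cells served as the system, with DMSO defining baseline activity for bidirectional fitting.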
# [13] = read-out: Interleukin-1 alpha (IL1a), IL1A (gene 3552); assay: BSK_BE3C_IL1a: BioMAP Diversity Plus: BE3C Assay for Interleukin-1 alpha (IL1a) Biomarker Activity (AID 2283016); conditions: primary human bronchial epithelial cells; actives raise or lower the signal
# Outline: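 Human primary bronchial epithelial cells, 24 h chemical exposure; IL-1a quantified by ELISA, fitted bidirectionally against DMSO. Cytotoxicity assessed in parallel by SRB total-protein staining at the time of measurement.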
# [14] = read-out: Monocyte Chemoattractant Protein-1 (MCP1), CCL2 (gene 6347); assay: BSK_3C_MCP1: BioMAP Diversity Plus: 3C Assay for Monocyte Chemoattractant Protein-1 (MCP1) Biomarker Activity (AID 2283017); conditions: primary human endothelial cells (HUVEC); actives raise or lower the signal
# Outline: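 ELISA read-out of MCP-1 from human umbilical vein endothelial cell cultures harvested 24 h post-dosing. Gain or loss of signal was fitted relative to DMSO.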
# [15] = read-out: Monocyte Chemoattractant Protein-1 (MCP1), CCL2 (gene 6347); assay: BSK_4H_MCP1: BioMAP Diversity Plus: 4H Assay for Monocyte Chemoattractant Protein-1 (MCP1) Biomarker Activity (AID 2283018); conditions: primary human endothelial cells (HUVEC); actives raise or lower the signal
# Outline: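 Human umbilical vein endothelial cells (4H system) exposed to chemicals for 24 h in 96-well format. MCP-1 measured by ELISA; bidirectional fitting against DMSO, with SRB total-protein staining in parallel cultures for cytotoxicity.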
# [16] = read-out: Human Leukocyte Antigen - DR isotype (HLADR), HLA-DRA (gene 3122); assay: BSK_3C_HLADR: BioMAP Diversity Plus: 3C Assay for Human Leukocyte Antigen - DR isotype (HLADR) Biomarker Activity (AID 2283019); conditions: primary human endothelial cells (HUVEC); actives raise or lower the signal;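 further: ELISA of cell-surface HLA-DR on HUVEC 24 h after dosing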
# Outline: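 ELISA readout of surface HLA-DR on human umbilical vein endothelium, taken 24 h after chemical treatment. Gain- and loss-of-signal were both fitted relative to DMSO.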
# [17] = target: human Retinoic Acid Receptor beta (RARb), RARB (gene 5915) (UniProt P10826); assay: ATG_RARb_TRANS: Attagene TRANS-FACTORIAL HepG2 Assay for human Retinoic Acid Receptor beta (AID 2283004; active means hit-call score of the fitted dose curve at least 0.9, where 1 is the maximum)
# Outline: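 Transient transfection of HepG2 with multiple reporter units → chemical dosing, 24 h → total RNA isolation → RT with oligo(dT) → reporter-specific PCR, 6-FAM primer extension, HpaI digest → capillary electrophoresis. Positive direction vs DMSO control.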
# [18] = target: Retinoic acid receptor alpha (Homo sapiens) (UniProt P10276); assay: ATG_RARa_TRANS: Attagene TRANS-FACTORIAL HepG2 Assay for human Retinoic Acid Receptor alpha (RARa) (AID 2283005; active means hit-call score of the fitted dose curve at least 0.9, where 1 is the maximum)
# Outline: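 HepG2 transiently transfected with multiplex GAL4-UAS reporter units including a human RARa–GAL4 chimera; 24 h compound exposure. Reporter mRNA quantified by RT-PCR, 6-FAM labeling and capillary electrophoresis; gain of signal versus DMSO.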
# [19] = target: human Retinoic Acid Receptor gamma (RARg), RARG (gene 5916) (UniProt P13631); assay: ATG_RARg_TRANS: Attagene TRANS-FACTORIAL HepG2 Assay for human Retinoic Acid Receptor gamma (RARg) (AID 2283009; active means hit-call score of the fitted dose curve at least 0.9, where 1 is the maximum)
# Outline: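 HepG2 transiently transfected with GAL4-UAS reporter units and chimeric NR-Gal4 constructs; 24 h compound exposure. Reporter mRNA quantified by RT-PCR, FAM labeling, HpaI digestion and capillary electrophoresis; gain-of-signal versus DMSO.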
# [20] = target: human Retinoid X Receptor beta (RXRb), RXRB (gene 6257) (UniProt P28702); assay: ATG_RXRb_TRANS: Attagene TRANS-FACTORIAL HepG2 Assay for human Retinoid X Receptor beta (RXRb) (AID 2283013; active means hit-call score of the fitted dose curve at least 0.9, where 1 is the maximum)
# Outline: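 HepG2 cells were transiently transfected with multiplexed GAL4-UAS reporters and a chimeric RXRb-Gal4 construct, then exposed for 24 h. Reporter mRNA was quantified by RT-PCR, FAM labeling, HpaI digestion and capillary electrophoresis; gain of signal was scored against DMSO.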
# Chain of human RAR-related Orphan Receptor gamma (RORg), RORC (gene 6097) (P51449 whole entry, looked up, the tested form may be a part): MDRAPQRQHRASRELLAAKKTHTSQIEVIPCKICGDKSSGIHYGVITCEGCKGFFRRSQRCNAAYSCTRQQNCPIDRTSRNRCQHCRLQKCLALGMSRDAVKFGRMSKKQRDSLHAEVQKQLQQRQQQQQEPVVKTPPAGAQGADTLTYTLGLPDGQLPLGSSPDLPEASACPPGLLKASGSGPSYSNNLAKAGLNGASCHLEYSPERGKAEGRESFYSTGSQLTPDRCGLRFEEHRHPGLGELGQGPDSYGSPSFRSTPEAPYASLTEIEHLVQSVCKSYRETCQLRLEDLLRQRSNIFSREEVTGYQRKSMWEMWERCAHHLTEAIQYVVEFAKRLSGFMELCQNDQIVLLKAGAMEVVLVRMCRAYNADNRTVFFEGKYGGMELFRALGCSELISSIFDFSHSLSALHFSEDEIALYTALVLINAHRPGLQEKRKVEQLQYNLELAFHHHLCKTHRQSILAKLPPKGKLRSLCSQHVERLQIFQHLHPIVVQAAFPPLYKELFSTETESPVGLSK
# Chain of Peroxisome proliferator-activated receptor gamma (Homo sapiens) (P37231 whole entry, looked up, the tested form may be a part): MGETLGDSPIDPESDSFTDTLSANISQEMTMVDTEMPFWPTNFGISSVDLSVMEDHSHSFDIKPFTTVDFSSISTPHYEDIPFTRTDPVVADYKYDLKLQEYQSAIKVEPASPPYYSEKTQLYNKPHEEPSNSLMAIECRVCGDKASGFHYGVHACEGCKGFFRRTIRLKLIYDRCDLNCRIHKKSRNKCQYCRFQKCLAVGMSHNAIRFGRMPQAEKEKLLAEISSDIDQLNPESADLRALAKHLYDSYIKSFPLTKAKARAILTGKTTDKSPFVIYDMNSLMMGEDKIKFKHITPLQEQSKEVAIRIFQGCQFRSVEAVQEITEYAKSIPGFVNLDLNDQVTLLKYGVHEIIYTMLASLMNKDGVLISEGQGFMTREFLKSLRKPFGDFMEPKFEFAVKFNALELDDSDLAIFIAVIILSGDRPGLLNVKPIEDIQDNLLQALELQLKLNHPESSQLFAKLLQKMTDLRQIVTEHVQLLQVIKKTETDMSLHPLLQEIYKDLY
# Chain of E-selectin (Homo sapiens) (P16581 whole entry, looked up): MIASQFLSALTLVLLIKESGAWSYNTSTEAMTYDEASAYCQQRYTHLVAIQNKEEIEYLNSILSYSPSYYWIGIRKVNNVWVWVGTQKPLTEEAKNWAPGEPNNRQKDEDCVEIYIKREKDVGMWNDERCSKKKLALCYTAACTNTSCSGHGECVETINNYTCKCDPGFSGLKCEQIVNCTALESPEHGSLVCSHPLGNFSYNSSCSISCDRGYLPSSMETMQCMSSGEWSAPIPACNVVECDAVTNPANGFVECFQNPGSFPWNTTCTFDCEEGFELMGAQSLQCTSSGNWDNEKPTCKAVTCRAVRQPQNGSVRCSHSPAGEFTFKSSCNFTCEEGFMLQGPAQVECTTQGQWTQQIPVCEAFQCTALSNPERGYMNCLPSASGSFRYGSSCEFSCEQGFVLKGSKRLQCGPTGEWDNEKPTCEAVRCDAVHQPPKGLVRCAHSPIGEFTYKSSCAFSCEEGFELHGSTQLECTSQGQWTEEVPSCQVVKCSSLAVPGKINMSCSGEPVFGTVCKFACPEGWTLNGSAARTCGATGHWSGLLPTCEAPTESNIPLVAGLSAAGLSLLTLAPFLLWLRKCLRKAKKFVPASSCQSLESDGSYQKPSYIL
# Chain of human Thyroid Receptor alpha (THRa1), THRA (gene 7067) (P10827 whole entry, looked up, the tested form may be a part): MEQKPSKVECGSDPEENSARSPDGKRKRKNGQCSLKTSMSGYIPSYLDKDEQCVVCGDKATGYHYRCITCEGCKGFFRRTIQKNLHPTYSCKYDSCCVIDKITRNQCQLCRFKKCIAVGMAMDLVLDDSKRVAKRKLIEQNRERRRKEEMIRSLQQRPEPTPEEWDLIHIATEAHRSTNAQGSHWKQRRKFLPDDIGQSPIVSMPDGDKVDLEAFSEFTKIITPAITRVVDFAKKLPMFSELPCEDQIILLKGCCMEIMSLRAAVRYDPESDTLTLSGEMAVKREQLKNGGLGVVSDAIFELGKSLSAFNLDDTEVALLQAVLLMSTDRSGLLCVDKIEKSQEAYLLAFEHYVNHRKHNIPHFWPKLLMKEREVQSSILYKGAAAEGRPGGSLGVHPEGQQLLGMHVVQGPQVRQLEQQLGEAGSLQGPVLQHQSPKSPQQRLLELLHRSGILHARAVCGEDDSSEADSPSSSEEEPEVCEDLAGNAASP
# Chain of Retinoic acid receptor RXR-alpha (Homo sapiens) (P19793 whole entry, looked up, the tested form may be a part): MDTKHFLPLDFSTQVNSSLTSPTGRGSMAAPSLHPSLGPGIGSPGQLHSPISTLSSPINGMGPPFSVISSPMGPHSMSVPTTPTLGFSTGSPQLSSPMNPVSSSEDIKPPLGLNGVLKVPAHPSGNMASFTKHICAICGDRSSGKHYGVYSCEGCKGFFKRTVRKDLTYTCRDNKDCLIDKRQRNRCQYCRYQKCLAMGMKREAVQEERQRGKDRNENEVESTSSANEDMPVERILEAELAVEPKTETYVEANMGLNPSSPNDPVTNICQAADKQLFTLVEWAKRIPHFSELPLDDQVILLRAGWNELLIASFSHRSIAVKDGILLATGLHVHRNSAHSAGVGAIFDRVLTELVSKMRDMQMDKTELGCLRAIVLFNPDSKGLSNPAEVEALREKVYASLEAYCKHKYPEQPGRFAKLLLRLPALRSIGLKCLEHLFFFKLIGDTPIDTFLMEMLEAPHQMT
# Chain of human Peroxisome Proliferator-activated Receptor delta (PPARd), PPARD (gene 5467) (Q03181 whole entry, looked up, the tested form may be a part): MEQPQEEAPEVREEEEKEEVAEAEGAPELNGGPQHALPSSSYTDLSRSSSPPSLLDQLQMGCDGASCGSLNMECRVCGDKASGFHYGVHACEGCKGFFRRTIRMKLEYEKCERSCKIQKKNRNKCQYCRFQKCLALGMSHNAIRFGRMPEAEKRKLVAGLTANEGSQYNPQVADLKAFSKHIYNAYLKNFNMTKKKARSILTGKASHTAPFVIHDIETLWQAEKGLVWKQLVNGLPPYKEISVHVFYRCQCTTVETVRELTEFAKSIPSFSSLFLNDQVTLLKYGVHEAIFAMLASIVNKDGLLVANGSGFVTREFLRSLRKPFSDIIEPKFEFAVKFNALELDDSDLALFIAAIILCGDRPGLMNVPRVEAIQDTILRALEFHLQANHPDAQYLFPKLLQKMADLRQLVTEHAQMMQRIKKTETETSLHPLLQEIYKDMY
# Chain of human Peroxisome Proliferator-activated Receptor alpha (PPARa), PPARA (gene 5465) (Q07869 whole entry, looked up, the tested form may be a part): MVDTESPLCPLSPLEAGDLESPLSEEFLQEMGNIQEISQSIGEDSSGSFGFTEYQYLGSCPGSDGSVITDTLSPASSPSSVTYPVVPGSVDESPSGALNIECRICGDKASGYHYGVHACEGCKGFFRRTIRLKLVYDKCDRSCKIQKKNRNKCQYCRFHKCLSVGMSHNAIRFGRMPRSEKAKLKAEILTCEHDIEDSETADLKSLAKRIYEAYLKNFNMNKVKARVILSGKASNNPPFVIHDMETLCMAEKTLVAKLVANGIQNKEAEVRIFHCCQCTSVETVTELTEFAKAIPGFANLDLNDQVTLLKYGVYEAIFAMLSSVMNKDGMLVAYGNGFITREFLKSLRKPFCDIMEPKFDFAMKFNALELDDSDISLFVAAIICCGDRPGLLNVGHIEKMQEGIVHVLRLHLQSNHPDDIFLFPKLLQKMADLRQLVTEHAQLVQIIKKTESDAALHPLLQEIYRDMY
# Chain of Nuclear receptor subfamily 1 group I member 2 (Homo sapiens) (O75469 whole entry, looked up, the tested form may be a part): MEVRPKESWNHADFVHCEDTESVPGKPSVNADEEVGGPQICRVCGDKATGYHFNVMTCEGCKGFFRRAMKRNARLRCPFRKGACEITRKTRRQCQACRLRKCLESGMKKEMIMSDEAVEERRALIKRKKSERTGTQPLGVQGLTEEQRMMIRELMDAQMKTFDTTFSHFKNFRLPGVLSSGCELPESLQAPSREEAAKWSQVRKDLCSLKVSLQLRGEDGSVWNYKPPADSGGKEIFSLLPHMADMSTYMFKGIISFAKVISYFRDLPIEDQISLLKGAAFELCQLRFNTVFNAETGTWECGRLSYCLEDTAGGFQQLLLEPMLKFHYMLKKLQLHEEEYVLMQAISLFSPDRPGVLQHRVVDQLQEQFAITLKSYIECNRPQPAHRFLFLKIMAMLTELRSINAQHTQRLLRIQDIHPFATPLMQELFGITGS
# Chain of human Retinoid X Receptor beta (RXRb), RXRB (gene 6257) (P28702 whole entry, looked up, the tested form may be a part): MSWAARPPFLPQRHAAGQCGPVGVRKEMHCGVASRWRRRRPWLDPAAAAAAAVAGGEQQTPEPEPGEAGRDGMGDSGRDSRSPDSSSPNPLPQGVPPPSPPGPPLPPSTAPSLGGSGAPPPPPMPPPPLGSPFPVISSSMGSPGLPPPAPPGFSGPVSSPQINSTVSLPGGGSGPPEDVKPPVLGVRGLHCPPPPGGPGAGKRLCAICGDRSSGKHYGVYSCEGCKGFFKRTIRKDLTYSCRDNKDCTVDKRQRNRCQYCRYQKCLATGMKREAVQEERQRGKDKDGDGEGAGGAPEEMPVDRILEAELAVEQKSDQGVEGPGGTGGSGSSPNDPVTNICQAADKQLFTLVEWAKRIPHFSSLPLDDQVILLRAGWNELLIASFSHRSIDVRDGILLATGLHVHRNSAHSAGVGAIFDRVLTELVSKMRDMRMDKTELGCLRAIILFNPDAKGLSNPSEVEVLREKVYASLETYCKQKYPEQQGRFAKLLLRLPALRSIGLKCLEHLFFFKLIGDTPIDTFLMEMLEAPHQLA
# Chain of human Retinoic Acid Receptor beta (RARb), RARB (gene 5915) (P10826 whole entry, looked up): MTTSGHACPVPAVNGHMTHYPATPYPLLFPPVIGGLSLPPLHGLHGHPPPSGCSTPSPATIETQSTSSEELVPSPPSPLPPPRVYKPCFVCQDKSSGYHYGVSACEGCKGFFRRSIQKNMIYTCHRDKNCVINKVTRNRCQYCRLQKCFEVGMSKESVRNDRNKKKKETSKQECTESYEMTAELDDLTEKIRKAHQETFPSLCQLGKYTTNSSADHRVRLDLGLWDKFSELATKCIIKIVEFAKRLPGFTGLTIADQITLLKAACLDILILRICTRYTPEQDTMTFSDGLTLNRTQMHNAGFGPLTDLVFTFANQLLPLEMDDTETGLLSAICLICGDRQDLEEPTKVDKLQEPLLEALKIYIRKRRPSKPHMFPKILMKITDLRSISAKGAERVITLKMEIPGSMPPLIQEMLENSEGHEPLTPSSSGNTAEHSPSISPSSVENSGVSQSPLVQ
smiles,measurement,setting,value
CCCCC(CC)COC(=O)c1c(Br)c(Br)c(Br)c(Br)c1C(=O)OCC(CC)CCCC (configuration not stated),outcome,[1],inactive
same,outcome,[2],inactive
same,outcome,[3],inactive
same,outcome,[4],inactive
same,outcome,[5],inactive
same,outcome,[6],inactive
same,outcome,[7],inactive
same,outcome,[8],inactive
same,outcome,[9],inactive
same,outcome,[10],inactive
same,outcome,[11],inactive
same,outcome,[12],inactive
same,outcome,[13],inactive
same,outcome,[14],inactive
same,outcome,[15],inactive
same,outcome,[16],inactive
Nc1ccc2ccccc2c1,outcome,[1],inactive
same,AC50,[2],9.1 µM (active)
same,outcome,[3],inactive
same,outcome,[5],inactive
same,outcome,[17],inactive
same,outcome,[18],inactive
same,outcome,[6],inactive
same,outcome,[7],inactive
same,outcome,[8],inactive
same,outcome,[19],inactive
same,outcome,[9],inactive
same,outcome,[10],inactive
same,outcome,[11],inactive
same,outcome,[12],inactive
same,outcome,[13],inactive
same,outcome,[14],inactive
same,outcome,[16],inactive
Nc1cc2c3c(c1)C(c1ccccc1)=N[C@@H](NC(=O)c1cccnc1)C(=O)N3CC2,outcome,[1],inactive
same,outcome,[2],inactive
same,outcome,[3],inactive
same,outcome,[4],inactive
same,outcome,[5],inactive
same,outcome,[6],inactive
same,AC50,[7],48.4 µM (active)
same,AC50,[8],11.2 µM (active)
same,outcome,[9],inactive
same,outcome,[10],inactive
same,outcome,[20],inactive
same,outcome,[12],inactive
same,outcome,[13],inactive
same,outcome,[14],inactive
same,outcome,[16],inactive
CCC1(c2ccccc2)C(=O)N=C(O)NC1=O (configuration not stated),outcome,[1],inactive
same,outcome,[2],inactive
same,outcome,[3],inactive
same,outcome,[4],inactive
same,outcome,[5],inactive
same,outcome,[6],inactive
same,outcome,[7],inactive
same,outcome,[8],inactive
same,outcome,[20],inactive
same,outcome,[11],inactive
same,outcome,[12],inactive
same,outcome,[13],inactive
same,outcome,[14],inactive
same,outcome,[16],inactive
